In PubChem BioAssay (Tox21):
Records with an inconclusive call do not appear. Calls of active or inactive are those of the source. Unless noted, the call rests on the fitted dose curve; in most records, active means well fitted curve in the direction sought with a large enough effect in the repeat runs; inconclusive means weak or mixed curves; inactive means no such curve, though single readings can be large; an effect the other way counts as inactive or inconclusive.

Assays:
[1] = qHTS assay to identify small molecule antagonists of the estrogen related receptor (ERR) signaling pathway from Tox21 library - cell viability counter screen (AID 1224834); further: nearly all actives have a fitted effect of over 30% in size
How it was run: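 ERR cells, 2,000/well; 6 h settle at 37 C/5% CO2; pin-tool compound transfer in DMSO; 17.5 h at 37 C; CellTiter-Fluor, 30 min; fluorescence intensity.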

[2] = molecular target: Luciferin 4-monooxygenase (Photinus pyralis) (UniProt P08659); test: qHTS assay to identify small molecule inhibitors of firefly luciferase (AID 1224835); further: nearly all actives have a fitted effect of over 25% in size
Sequence of Luciferin 4-monooxygenase (Photinus pyralis) (P08659 whole entry, looked up): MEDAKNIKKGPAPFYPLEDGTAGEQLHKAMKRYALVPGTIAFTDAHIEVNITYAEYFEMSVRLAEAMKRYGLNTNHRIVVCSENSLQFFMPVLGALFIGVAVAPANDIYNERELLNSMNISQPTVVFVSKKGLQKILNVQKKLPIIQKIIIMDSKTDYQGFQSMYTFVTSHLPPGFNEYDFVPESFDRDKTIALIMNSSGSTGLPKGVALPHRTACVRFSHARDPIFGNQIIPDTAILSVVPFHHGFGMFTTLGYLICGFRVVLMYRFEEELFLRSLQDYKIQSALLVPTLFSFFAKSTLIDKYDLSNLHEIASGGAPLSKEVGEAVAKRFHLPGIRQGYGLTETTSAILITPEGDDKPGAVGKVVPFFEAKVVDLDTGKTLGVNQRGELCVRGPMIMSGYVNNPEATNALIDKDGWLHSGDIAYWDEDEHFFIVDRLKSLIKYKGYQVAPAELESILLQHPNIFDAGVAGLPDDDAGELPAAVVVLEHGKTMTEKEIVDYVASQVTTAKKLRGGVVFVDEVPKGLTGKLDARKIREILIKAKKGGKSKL
How it was run: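 Inhibition of purified Photinus luciferase is measured by luminescence. Substrate levels (D-luciferin, ATP) sit at their KM values. Each compound is tested in a concentration series.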

[3] = qHTS assay to identify small molecule agonists of the constitutive androstane receptor (CAR) signaling pathway - cell viability counter screen (AID 1224836); further: nearly all actives have a fitted effect of over 45% in size
How it was run: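 Compound titrations (15 concentrations) went onto HepG2-CYP2B6-hCAR cells 4 h after seeding, alongside PK11195 at a final 0.75 uM; a 23 h, 37 C/5% CO2 incubation preceded CellTiter-Fluor viability measurement.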

[4] = qHTS assay to identify small molecule antagonists of the constitutive androstane receptor (CAR) signaling pathway - cell viability counter screen (AID 1224837); further: nearly all actives have a fitted effect of over 45% in size
How it was run: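 Viability was measured with CellTiter-Fluor in a HepG2 line carrying stably transfected hCAR and a CYP2B6-2.2kb construct. Cells were exposed for 23 hr at 37 C to 15 compound concentrations with 50 nM CITCO as agonist.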

[5] = molecular target: Nuclear receptor subfamily 1 group I member 3 (Homo sapiens) (UniProt Q14994); test: qHTS assay to identify small molecule antagonists of the constitutive androstane receptor (CAR) signaling pathway (AID 1224838);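 further: HepG2 cells stably expressing hCAR with CYP2B6 luciferase reporter stimulated by CITCO; nearly all actives have a fitted effect of over 40% in size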
Sequence of Nuclear receptor subfamily 1 group I member 3 (Homo sapiens) (Q14994 whole entry, looked up): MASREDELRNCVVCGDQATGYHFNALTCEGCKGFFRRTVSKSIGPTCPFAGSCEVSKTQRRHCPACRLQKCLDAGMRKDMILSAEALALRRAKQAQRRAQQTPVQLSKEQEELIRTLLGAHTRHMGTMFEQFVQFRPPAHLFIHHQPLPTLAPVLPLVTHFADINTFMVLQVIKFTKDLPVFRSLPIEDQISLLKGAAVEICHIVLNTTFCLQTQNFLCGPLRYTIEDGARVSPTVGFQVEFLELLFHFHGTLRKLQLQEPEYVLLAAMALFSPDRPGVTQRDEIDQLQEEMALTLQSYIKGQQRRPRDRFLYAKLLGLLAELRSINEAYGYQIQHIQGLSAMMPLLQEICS
How it was run: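 Antagonist mode used CITCO at a final 50 nM to activate CAR in human hepatoma HepG2 cells carrying stable hCAR and a 2.2 kb CYP2B6 promoter-luciferase construct. Compounds were tested at 15 concentrations over 24 h, with luminescence as the end point.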

[6] = molecular target: Nuclear receptor subfamily 1 group I member 3 (Homo sapiens) (UniProt Q14994); test: qHTS assay to identify small molecule agonists of the constitutive androstane receptor (CAR) signaling pathway (AID 1224839); further: nearly all actives have a fitted effect of over 15% in size
How it was run: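 In this screen, CAR-driven CYP2B6 promoter activity is measured by luminescence in HepG2-CYP2B6-hCAR cells after 24 h with test compounds and 0.75 uM PK11195 (final concentration).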

[7] = qHTS assay to identify small molecule antagonists of the estrogen related receptor signaling pathway with the pleiotropic PPARgamma coactivator (PGC) from Tox21 10K library - cell viability counter screen (AID 1224840; active means well fitted cell-killing curve with a large enough effect in the repeat runs, not every such curve was filed as active; further: nearly all actives have a fitted effect of over 40% in size)
How it was run: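 Multiplexed viability counter screen in the PGC/ERR cell line: cells treated with DMSO-dissolved compounds for 17.5 hours at 37 C, then viability measured as CellTiter-Fluor fluorescence.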

[8] = qHTS assay to identify small molecule antagonists of the estrogen related receptor signaling pathway with the pleiotropic PPARgamma coactivator (PGC) from Tox21 10K library (AID 1224841; call rule not given here; further: actives are mostly falling curves and most rising ones were filed inactive; nearly all actives have a fitted effect of over 50% in size)
How it was run: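 Steps: plate 2,000 PGC/ERR cells per well; incubate 6 h at 37 C with 5% CO2; transfer compounds from DMSO stocks by pin tool; incubate 18 h at 37 C; add One-Glo; measure luminescence 30 min later.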

[9] = molecular target: Thyrotropin receptor (Homo sapiens) (UniProt P16473); test: qHTS assay to identify small molecule agonists of the thyroid stimulating hormone receptor (TSHR) signaling pathway (AID 1224843; calls by dose curve; further: nearly all actives have a fitted effect of over 45% in size)
Sequence of Thyrotropin receptor (Homo sapiens) (P16473 whole entry, looked up): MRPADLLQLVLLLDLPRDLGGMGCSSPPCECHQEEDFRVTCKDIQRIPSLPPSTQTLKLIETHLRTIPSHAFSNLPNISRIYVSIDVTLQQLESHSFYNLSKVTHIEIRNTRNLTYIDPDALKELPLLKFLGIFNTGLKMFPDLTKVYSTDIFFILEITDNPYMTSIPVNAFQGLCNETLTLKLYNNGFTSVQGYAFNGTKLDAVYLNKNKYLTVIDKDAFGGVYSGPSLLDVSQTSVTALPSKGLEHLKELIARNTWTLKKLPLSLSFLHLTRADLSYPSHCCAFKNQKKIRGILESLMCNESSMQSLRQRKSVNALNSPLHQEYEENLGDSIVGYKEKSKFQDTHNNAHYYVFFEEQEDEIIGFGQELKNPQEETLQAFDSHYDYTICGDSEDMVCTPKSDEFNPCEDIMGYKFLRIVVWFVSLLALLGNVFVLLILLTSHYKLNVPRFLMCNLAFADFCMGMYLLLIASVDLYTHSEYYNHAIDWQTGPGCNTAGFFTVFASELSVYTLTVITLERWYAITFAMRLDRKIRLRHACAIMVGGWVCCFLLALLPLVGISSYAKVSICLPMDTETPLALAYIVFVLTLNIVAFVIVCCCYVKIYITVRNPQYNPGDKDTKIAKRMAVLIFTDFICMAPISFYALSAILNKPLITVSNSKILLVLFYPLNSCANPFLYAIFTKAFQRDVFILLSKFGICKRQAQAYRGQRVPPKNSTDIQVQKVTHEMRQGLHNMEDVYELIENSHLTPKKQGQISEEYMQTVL
How it was run: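 A cell-based cAMP HTRF format was run in TSHR-transfected HEK293 cells, 800 per well. Treatment: 30 min, room temperature. Detection: 1 h with labelled cAMP and anti-cAMP cryptate. Concentration-response over 15 points, three replicates.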

[10] = qHTS assay to identify small molecule agonists of the hypoxia (HIF-1) signaling pathway - cell viability counter screen (AID 1224844; calls by dose curve; further: nearly all actives have a fitted effect of over 50% in size)
How it was run: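 Cytotoxicity was measured in parallel with the HRE-driven beta-lactamase readout: after 17 hrs of compound exposure at 37C, HRE-bla ME-180 cells received CellTiter-Glo and luminescence was recorded 30 min later.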

[11] = qHTS assay to identify small molecule agonists of H2AX (AID 1224845; active means well fitted activation curve with a large enough effect in the signal ratio in the repeat runs, not every such curve was filed as active; the % refers to the signal ratio)
How it was run: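 Phospho-H2AX Ser139 measured by HTRF (ex 320 nm; em 665 and 620 nm) after 24 hr antibody incubation. Compounds, 15 concentrations, 0.76% DMSO, were applied to CHO-K1 cells for 3hr at 37C before lysis.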

[12] = qHTS assay to identify small molecule agonists of H2AX - cell viability counter screen (AID 1224847; calls by dose curve; further: top concentration of the series differs between compounds; nearly all actives have a fitted effect of over 30% in size)
How it was run: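 Read-out: CellTiter-Glo luminescence, 30 min RT. Cells: wild-type CHO-K1, 1000/well, 10% FBS, plated overnight at 37C. Treatment: 15 concentrations, 3 hr, 37C, 0.76% DMSO.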

[13] = qHTS assay to identify small molecule antagonists of the estrogen related receptor (ERR) signaling pathway from Tox21 library (AID 1224848); further: nearly all actives have a fitted effect of over 50% in size
How it was run: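 ERR cell line, 2,000 cells/well. 6 h settle, then compound (DMSO) added; 18 h at 37 C; ONE-Glo luminescence after 30 min RT.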

[14] = qHTS RealTime-Glo MT Cell Viability Assay in HepG2 cells - 24 hour (AID 1224867); further: nearly all actives have a fitted effect of over 50% in size
How it was run: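 Compound treatment began 5 h after plating HepG2 cells (600/well) with NanoLuc luciferase and prosubstrate. Plates stayed at 37 C for 40 h; luminescence was captured at six time points, 0 h through 40 h.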

[15] = qHTS RealTime-Glo MT Cell Viability Assay in HEK293 cells - 32 hour (AID 1224868)
How it was run: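 Quantitative high-throughput screen of the Tox21 10K library in HEK293: cells and RealTime-Glo reagents plated together, compound added at 5 h, luminescence monitored through 40 h at 37 C.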

[16] = qHTS assay to identify small molecule agonists of the hypoxia (HIF-1) signaling pathway (AID 1224846; active means well fitted activation curve with a large enough effect in the signal ratio in the repeat runs, not every such curve was filed as active; the % refers to the signal ratio)
How it was run: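 Compounds from the Tox21 10K library, dissolved in DMSO, are tested for induction of a hypoxia response element–controlled beta-lactamase reporter in ME-180 cells. Exposure lasts 17 hrs at 37C after a 5 hr settling period, followed by CCF4-AM FRET substrate.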

[17] = qHTS assay to identify small molecule agonists of the estrogen related receptor (ERR) signaling pathway from Tox21 library (AID 1224849; calls by dose curve; further: nearly all actives have a fitted effect of over 15% in size); conditions: ERR reporter cell line, ONE-Glo luciferase, 18 h; at 92.4 µM (top of the series) unless noted
How it was run: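 Cells carrying the ERR reporter were plated and allowed to settle for 6 h, exposed to library compounds for 18 h at 37 C, then lysed with ONE-Glo and luminescence measured.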

[18] = A CellTox Green Cytotoxicity Assay to monitor cytotoxicity in HEK293 cells - 0 hour (AID 1224869); further: nearly all actives have a fitted effect of over 50% in size
How it was run: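 Cells (HEK293, 600/well) and dye reagent are dispensed together. After 5 h at 37 C, 23 nL compound is pinned in. Plates stay at 37 C for 40 h with fluorescence read at 0h, 8h, 16h, 24h, 32h and 40h.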

[19] = qHTS assay to identify small molecule agonists of the estrogen related receptor signaling pathway with the pleiotropic PPARgamma coactivator (PGC) from Tox21 10K library (AID 1224842); further: nearly all actives have a fitted effect of over 15% in size
How it was run: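 Luminescence from One-Glo (30 min, room temperature) measured after PGC/ERR cells had 18 h at 37 C with pinned compound (23 nL in DMSO). Cells had been seeded at 2,000 per well and pre-incubated 6 h.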
On the % scale 0 is the no-effect control and ±100 the full control effect.

CN1Cc2cc(C(=O)N3CCC(C4CCNCC4)CC3)ccc2N[C@@H](CC(=O)O)C1=O
inactive: Potency [1] | Potency [2] | Potency [3] | Potency [4] | Potency [5] | Potency [6] | Potency [7] | Potency [8] | Potency [9] | Potency [10] | Potency [11] | Potency [12] | Potency [13] | Potency [14] | Potency [15]

N#C[C@@H]1C[C@@H]2C[C@@H]2N1C(=O)[C@@H](N)C12CC3CC(CC(O)(C3)C1)C2
inactive: Potency [1] | Potency [2] | Potency [3] | Potency [4] | Potency [5] | Potency [6] | Potency [7] | Potency [8] | Potency [9] | Potency [10] | Potency [11] | outcome [16] | Potency [12] | Potency [13] | activity change, positive = activation [17] 0.254% [at 42.5 µM] | Potency [14] | Potency [15] | Potency [18]

CCCCCCCCCCCCCCCCBr
inactive: viability change, negative = cytotoxic [1] 0.749% [at 19 µM] | activity change, negative = inhibition [2] 1.26% [at 23.6 µM] | viability change, negative = cytotoxic [3] 0.618% [at 19 µM] | activity change, negative = cytotoxicity [4] -0.0926% [at 19 µM] | activity, negative = inhibition [5] -0.414% [at 19 µM] | activation [6] -0.821% [at 19 µM] | viability change, negative = cytotoxic [7] 7.8% [at 19 µM] | activity, negative = inhibition [8] 36.1% [at 19 µM] | activation [9] -0.411% [at 19 µM] | activity change, negative = cytotoxicity [10] -1.79% [at 15.8 µM] | activation (H2AX phosphorylation) [11] -0.41% [at 31.6 µM] | activation [16] 0.309% [at 15.8 µM] | activity change, negative = cytotoxicity [12] 2.27% [at 31.6 µM] | activity, negative = inhibition [13] 8.88% [at 19 µM] | activity change, positive = activation [17] 4.62% [at 19 µM] | activity change, negative = cytotoxicity [14] 2.08% [at 15.8 µM] | activity change, negative = cytotoxic [15] 4.73% [at 15.8 µM] | cytotoxicity [18] -1.2% [at 15.8 µM]

CCCOc1ccc(S(=O)(=O)N2CCN(CC)CC2)cc1-c1nc2c(CC)n(Cc3ccccn3)nc2c(=O)[nH]1
inactive: Potency [1] | Potency [2] | Potency [3] | Potency [4] | Potency [5] | Potency [6] | Potency [7] | Potency [8] | Potency [9] | Potency [10] | Potency [11] | outcome [16] | Potency [12] | Potency [14]

O=c1[nH]c2ccc(S(=O)CCN3CCC(Cc4ccc(F)cc4)CC3)cc2o1 (configuration not stated)
inactive: Potency [1] | Potency [2] | Potency [3] | Potency [4] | Potency [5] | Potency [6] | Potency [7] | Potency [8] | Potency [9] | Potency [10] | Potency [11] | outcome [16] | Potency [14] | Potency [18]

COc1cc2[nH]c(=O)[nH]c(=O)c2cc1OC
inactive: Potency [1] | Potency [2] | Potency [3] | Potency [4] | Potency [5] | Potency [6] | Potency [7] | Potency [8] | Potency [19] | Potency [9] | Potency [10] | Potency [11] | outcome [16] | Potency [12] | Potency [13] | Potency [14] | Potency [15] | Potency [18]

c1ccc(COCc2ccccc2)cc1
inactive: Potency [1] | Potency [2] | Potency [3] | Potency [4] | Potency [5] | Potency [6] | Potency [7] | Potency [8] | Potency [9] | Potency [10] | Potency [11] | Potency [12] | Potency [13] | Potency [14] | Potency [15]
